# Shown are actives, neighbours in structure and some others; about 6.3% of the full set was active somewhere.
# ATXN2 expr inh: inhibitors of ATXN2 expression | HEK-293 ATXN2-luciferase reporter, luminescence, 24 h | Potency, µM (highest dose often 57 µM), for the others: top-dose activity change, negative = inhibition, hits mostly inhibitors | 360,000 compounds, 0.72% hits; note: % is set by controls: 0 for no effect and ±100 for the full control effect; nearly all actives have a fitted effect of over 55% in size
#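 ATXN2-luciferase reporter cells (luciferase flanked by upstream and downstream ATXN2 gene portions) were treated 24 h at 37 °C with compounds at up to 57 uM. SteadyGlo luminescence gave expression; GF-AFC fluorescence gave viability.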
# S2 tox: viability counter-screen for ATXN expression inhibitors; S2 cells (HEK-293 line with an ATXN2-luciferase reporter) viability, CellTiter-Fluor protease fluorescence, 24 h; Potency, µM (series often up to 56.7 µM), usual class: cytotoxic; 400,000 compounds, 0.49% hits; note: nearly all actives have a fitted effect of over 40% in size
# RORg inh: ROR gamma (mouse) transcription inhibition; Potency, µM (titrated, usually from 53.6 µM), for inactives: at the top dose activity change, negative = inhibition, actives largely listed as inhibitors; Drosophila S2 Gal4-RORgamma UAS-luciferase reporter, 20 h; 310,000 compounds, 5.4% hits; P51450; AID 2551; note: % is set by controls: 0 for no effect and ±100 for the full control effect; nearly all actives have a fitted effect of over 60% in size
# Target sequence (P51450 whole entry, looked up, the tested form may be a part): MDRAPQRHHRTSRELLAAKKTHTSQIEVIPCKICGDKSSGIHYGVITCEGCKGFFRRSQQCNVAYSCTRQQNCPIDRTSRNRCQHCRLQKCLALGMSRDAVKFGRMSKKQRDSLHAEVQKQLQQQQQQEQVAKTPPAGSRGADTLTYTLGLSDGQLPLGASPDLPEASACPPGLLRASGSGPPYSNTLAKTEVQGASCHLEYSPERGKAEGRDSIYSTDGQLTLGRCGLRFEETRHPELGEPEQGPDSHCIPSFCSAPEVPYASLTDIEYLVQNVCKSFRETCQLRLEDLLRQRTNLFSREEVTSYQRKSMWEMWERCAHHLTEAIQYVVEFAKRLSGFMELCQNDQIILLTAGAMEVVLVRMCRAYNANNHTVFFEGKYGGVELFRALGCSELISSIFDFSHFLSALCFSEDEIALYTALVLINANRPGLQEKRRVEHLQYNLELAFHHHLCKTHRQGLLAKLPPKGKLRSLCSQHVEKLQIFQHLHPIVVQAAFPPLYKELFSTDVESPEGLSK
#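 Read-out: Photinus luciferase luminescence; inhibitors lower reporter signal. Insect Schneider cells with Gal4-ROR gamma fusion under metallothionein promoter, UAS reporter; 700 uM final copper sulfate induction, 20 hr, ambient temperature.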
# VP16 counter: counter-screen for ROR gamma inhibitors: Gal4-VP16 reporter; Drosophila S2 Gal4-VP16 UAS-luciferase, luminescence, 20 h; Potency, µM (top dose mostly 53.6 µM), inactives show at the highest dose activity, negative = inhibition, hits mostly inhibitors; 310,000 compounds, 3.5% hits; AID 2546;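 note: Gal4-VP16 expression switched on by copper sulfate through the metallothionein promoter; % is set by controls: 0 for no effect and ±100 for the full control effect; nearly all actives have a fitted effect of over 50% in size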
# HepG2 tox: counter-screen for TGF-b inhibitors: cytotoxicity in HepG2 cells | HepG2 CAGA-GFP viability, ATP luminescence, 18 h | Potency, µM (highest dose often 46.1 µM), inactives show top-dose activity change, negative = cytotoxicity, hits mostly cytotoxic | 410,000 compounds, 0.76% hits | AID 588856
#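 HepG2 CAGA-GFP cells (1000/well, DMEM with 1% FBS) received compound, then TGF-beta at 500 pg/mL final, and were incubated 18 hours at 37 degrees C. Viability was read by CellTiter-Glo luminescence. Media-only wells were set as complete cell-killing and DMSO as no toxicity.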
# TGFb SMAD3 inh: inhibitors of TGF-b signaling | HepG2 CAGA-GFP TGF-b/SMAD3 reporter, GFP fluorescence, 18 h; TGF-beta stimulated, 500 pg/mL final | Potency, µM (doses to about 46.1 µM), for inactives: at the top dose activity, negative = inhibition, hits mostly inhibitors | 410,000 compounds, 1.2% hits | AID 588855; note: % is set by controls: 0 for no effect and ±100 for the full control effect; nearly all actives have a fitted effect of over 65% in size
#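 First, reporter cells (HEPG2 CAGA-GFP) rested 2 h at 37 degrees C. Next, compounds were pinned in and TGF-beta added to 500 pg/mL final. After 18 h, GFP was imaged per cell and summed per well.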
# An asterisk follows results filed as active; i = inactive; u = inconclusive; x = no result given. Calls come from the whole dose curve; as a rule, active = well fitted curve in the direction sought with a large enough effect; inconclusive = small, poorly fitted or top-dose-only effect, or another doubt; inactive = no such curve, though single readings can be large; an effect the other way counts as inactive or inconclusive. Potency is the fitted concentration of half-maximal effect.
SMILES,ATXN2 expr inh,S2 tox,RORg inh,VP16 counter,HepG2 tox,TGFb SMAD3 inh
Cc1ccccc1C(=O)NC(=S)N(CCO)Cc1ccccc1,-0.8%,i,2µM*,2.82µM*,-1.7%,-11.3%
O=C(O)Cn1c(=O)n(Cc2ccc(Br)cc2F)c(=O)c2ccc(Cl)cc21,2.0%,i,x,x,x,x
O=C(CCCN1C(=O)/C(=C\c2cccc(Br)c2)SC1=S)Nc1cccnc1,u,u,0.9%,-4.9%,-34.6%,11.2µM*
CCc1ccc(NC(=O)Nc2cccc(OC)c2)cc1,5.2%,i,9.9%,u,-4.9%,u
CCCn1c(C)cs/c1=N\C(=S)Nc1ccccc1,-1.6%,i,3.98µM*,5.62µM*,-13.8%,u
Cc1ccc(NN2C(=O)C=C(c3ccccc3)C2=O)cc1,u,u,3.55µM*,5.01µM*,-152.4%,u
CCOc1ccc(C(=O)NC(Cc2ccccc2)C(=O)OC)cc1 (configuration not stated),47.6%,i,-12.4%,-19.8%,1.9%,-5.3%
CC[C@H]1[C@@H]2C=C[C@@H]3[C@H]4C/C=C\C(=O)NCCC[C@@H]5NC(=O)C(=C5O)C(=O)CC[C@@H]4C[C@@H]3[C@H]2C[C@H]1C,x,x,2.24µM*,-1.5%,x,x
COc1cccc(/C=C2\SC(=S)N(CCCC(=O)N3CCCC3)C2=O)c1,-23.0%,u,2.51µM*,-16.8%,-7.2%,-13.4%
CCNC(=S)NNC(=O)Nc1ccccc1,3.8%,i,-35.1%,4.7%,-1.1%,0.6%
Cc1ccc(C(=O)NCCc2ccccc2)cc1,x,i,4.47µM*,3.98µM*,-58.3%,-4.6%
CCCC(O)c1nc2ccccc2n1Cc1ccccc1OC (configuration not stated),-4.1%,i,x,x,-17.4%,u
CC(C)CC(N)c1csc(NC(=O)Nc2ccccc2C(C)(C)C)n1 (configuration not stated),u,i,x,x,-99.6%,14.1µM*
CC(=O)Nc1nc2ccccc2n1Cc1ccccc1,-24.8%,i,2.24µM*,5.62µM*,3.8%,-5.8%
O=C(O)CC1NC(=S)N(Cc2ccccc2)C1=O (configuration not stated),x,u,x,x,-9.3%,3.3%
COc1ccc(Cc2c(-c3ccc(F)cc3)nc3c(C)cc(Br)cn23)c(C)c1,2.0%,i,x,x,-33.6%,u
Cc1cc(C)c2nc(N(Cc3cccnc3)C(=O)CCS(=O)(=O)c3ccccc3)sc2c1,x,x,x,x,0.7%,u
C[S+](C)CC(=O)c1ccc2ccccc2c1,x,x,x,x,-12.4%,24.1%
COc1ccccc1CCNc1ncnc2sc(C(=O)N3CCCC3)c(C)c12,x,i,x,x,x,x
COc1ccc(NC(=S)NCCC2=CCCCC2)cc1OC,9.1%,i,2.51µM*,12.6µM*,-27.0%,-5.6%
CCc1ccc(NC(=S)N(Cc2ccc(Cl)cc2)Cc2ccc(C(=O)O)cc2)cc1,-22.4%,i,31.2%,-9.7%,2.8%,0.0%
CC(=O)NC(=S)Nc1ccc(S(=O)(=O)Nc2ncccn2)cc1,11.9%,i,-8.8%,-8.7%,10.5%,4.8%
CCCCN(C(=O)c1ccc(-c2ccc(Cl)cc2)o1)c1c(N)n(CCC)c(=O)[nH]c1=O,-17.6%,i,x,x,-3.6%,-2.1%
COc1ccc(C(=O)c2oc3ccccc3c2NC(=O)COc2c(C)cc(C)cc2C)cc1,6.5%,i,x,x,-1.6%,1.0%
S=C(NCCc1ccccn1)Nc1ccc(Cl)cc1,25.2%,u,6.31µM*,u,5.5%,u
CC(C)(C)n1ncc2c(=O)n(Cc3ccc(Cl)c(F)c3)cnc21,x,x,x,x,5.0%,10.0%
Cc1ccc(C(=O)Nc2nnc(COCCO)s2)cc1,11.1%,i,x,x,-8.7%,8.0%

# Screening results: PubChem BioAssay, National Center for Advancing Translational Sciences (NCATS)
